{"source": "PubChem BioAssay (NCATS)", "note": "Records with an inconclusive call do not appear. Unmarked numbers belong to inactive results. The source made the active and inactive calls. Calls come from the whole dose curve; as a rule, active = well fitted inhibition curve with a large enough effect in the repeat runs; inconclusive = weak or mixed curves; inactive = no such curve, though single readings can be large or run the other way. % is set by controls: 0 for no effect and ±100 for the full control effect; potency is the fitted concentration of half-maximal effect.", "data": [{"target": "Cytochrome P450 2C9 (Homo sapiens) (UniProt P11712)", "sequence (P11712 whole entry, looked up)": "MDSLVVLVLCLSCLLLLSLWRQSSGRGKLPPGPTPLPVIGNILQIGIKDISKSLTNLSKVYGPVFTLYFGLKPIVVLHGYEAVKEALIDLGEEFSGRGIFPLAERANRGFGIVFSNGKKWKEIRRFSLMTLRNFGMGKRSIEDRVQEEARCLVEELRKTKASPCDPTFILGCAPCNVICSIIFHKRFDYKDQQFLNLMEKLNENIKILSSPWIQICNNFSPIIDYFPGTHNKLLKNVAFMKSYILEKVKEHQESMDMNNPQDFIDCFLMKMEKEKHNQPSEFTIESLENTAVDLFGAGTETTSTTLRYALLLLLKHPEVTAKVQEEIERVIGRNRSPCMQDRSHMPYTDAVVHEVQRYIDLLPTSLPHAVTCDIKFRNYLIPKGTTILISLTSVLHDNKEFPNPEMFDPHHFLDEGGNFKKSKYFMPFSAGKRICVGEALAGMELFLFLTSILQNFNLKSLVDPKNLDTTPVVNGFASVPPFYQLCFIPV", "experiment": "Cytochrome P450 family 2 subfamily C member 9 (CYP2C9) small molecule antagonists: luciferase biochemical (cell-free) qHTS assay (AID 1645842); note: nearly all actives have a fitted effect of over 55% in size", "settings": "P450-Glo CYP2C9 enzyme assay, luciferin luminescence; series mostly up to 57.4 µM; activity change, negative = inhibition: at the top concentration", "outline": "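Luminescence, after 20 min with luciferin detection reagent, reflected CYP2C9 turnover during a 1 h NADPH-driven reaction at 37C. Enzyme-substrate mix contained 0.4% bovine serum albumin and was preincubated with compound 10 min at room temperature.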", "values": [{"smiles": "CCOC(=O)N1CCC(n2c(=O)[nH]c3cc(Cl)ccc32)CC1", "Potency": "11 µM (active)"}, {"smiles": "CCOc1ccccc1OCC1CNCCO1", "note": "(stereo not drawn)", "activity change, negative = inhibition": "4.01%"}, {"smiles": "Cc1nc(C2CCCCC2)c(-c2ccc(S(N)(=O)=O)c(F)c2)o1", "Potency": "2.19 µM (active)"}, {"smiles": "c1ccc2occc2c1", "activity change, negative = inhibition": "4.52% [at 115 µM]"}, {"smiles": "C[C@@H](C1=C(CCN(C)C)Cc2ccccc21)c1ccccn1", "activity change, negative = inhibition": "-0.511%"}, {"smiles": "CCCCC(CC)COC(=O)c1ccccc1C(=O)O", "note": "(stereo not drawn)", "Potency": "6.26 µM (active)"}, {"smiles": "COc1cc(/C=C/C(N)=O)cc(OC)c1OC", "activity change, negative = inhibition": "5.54%"}, {"smiles": "CC(C)Cc1ccc(C(C)C(=O)OCc2ccccn2)cc1", "note": "(stereo not drawn)", "Potency": "9.77 µM (active)"}, {"smiles": "CC(=O)OC/C=C(C)/C=C/C=C(C)/C=C/C1=C(C)CCCC1(C)C", "Potency": "15.5 µM (active)"}, {"smiles": "CC(=O)N1CCN(c2ccc(O)cc2)CC1", "activity change, negative = inhibition": "-6.74%"}, {"smiles": "O=C(CCC1CCN(Cc2ccccc2)CC1)c1ccc2c(c1)NCCCC2", "activity change, negative = inhibition": "-3.57%"}, {"smiles": "C/C(=N/NC(=O)c1ccncc1)C(=O)O", "activity change, negative = inhibition": "-6.2%"}, {"smiles": "O=C1Nc2ccccc2C1(c1ccc(O)cc1)c1ccc(O)cc1", "Potency": "4.36 µM (active)"}, {"smiles": "Cc1cc(CCCOc2c(C)cc(-c3noc(C(F)(F)F)n3)cc2C)on1", "Potency": "19.5 µM (active)"}, {"smiles": "CCOCCn1c(C2CCN(CCc3ccc(C(C)(C)C(=O)O)cc3)CC2)nc2ccccc21", "activity change, negative = inhibition": "12%"}, {"smiles": "CCCCCCOC(=O)NC(=N)c1ccc(NCc2nc3cc(C(=O)N(CCC(=O)OCC)c4ccccn4)ccc3n2C)cc1", "Potency": "1.38 µM (active)"}, {"smiles": "COc1c(N2C[C@@H]3CCCN[C@@H]3C2)c(F)cc2c(=O)c(C(=O)O)cn(C3CC3)c12", "activity change, negative = inhibition": "7.69%"}, {"smiles": "C[C@@]12CCC[C@H]1[C@@H]1CC[C@H]3C[C@@H](O)CC[C@]3(C)[C@H]1CC2", "Potency": "22.9 µM (active)"}]}]}
